Screen size: about 310,000 compounds; about 410 (0.13%) were called active. About 2% were inconclusive and are not listed. The rule behind the calls is not given here. The list is a sample of the results. Entries with a potency or affinity are not part of this list.
Experiment: RSV antiviral activity via CPE protection, HEp-2 cells, primary 10 µM value included (AID 2391)
Details: RSV-induced CPE inhibition, at 10 µM, hits give high values

CPE inhibition, inactive:
COc1cc(/C=C/C(=O)NCc2nc3ccccc3[nH]2)cc(OC)c1OC 3.24%
COc1ccc(C(=O)NCc2nc3ccccc3[nH]2)cc1OC 1.66%
CCCSC1=C(C#N)C(c2cccs2)CC(=O)N1 (stereo not drawn) 0.6%
CC1=C(C(=O)OC(C)C)C2(O)C(=O)c3ccccc3C2(O)N1 (stereo not drawn) 0.34%
CC(C)CNC(=O)c1cc([N+](=O)[O-])ccc1N1CCCCC1 1.62%
CC12CCC(=O)C=C1CCC1C2C(=O)CC2(C)C1CC[C@]2(O)C(=O)CO (stereo partly drawn) 1.47%
CC(CCc1ccc(O)cc1)NCc1ccc(Cl)cc1Cl (stereo not drawn) 0.07%
CC(CCc1ccc(O)cc1)NCCC(c1ccccc1)c1ccccc1 (stereo not drawn) 1.43%
COc1ccc(C(=O)NCc2nnc(SCC(=O)N3CCC(C)CC3)o2)cc1 1.04%
Cc1ccc(C2(c3ccc(C)cc3)CC2C(=O)NC(C)C)cc1 (stereo not drawn) 10.9%
O=C(Nc1cccc(C(=O)Nc2cccc(C(F)(F)F)c2)c1)c1ccc(=O)[nH]c1 0.31%
Cc1cc(OC(C)C(=O)NCCN2CCOCC2)c2c(C)cc(=O)oc2c1 (stereo not drawn) 1.3%
COC(=O)Nc1ccc(S(=O)(=O)N2CCCc3ccccc32)cc1 1.75%
CC(=O)Nc1ccc(S(=O)(=O)N2CCCc3ccccc32)cc1 1.45%
COc1ccccc1CCNS(=O)(=O)c1cc2c3c(c1)CCN3C(=O)CC2 2.18%
CC(=O)c1cc2c(cc1NC(=O)c1ccc(C)cc1)OCO2 1.4%
COc1ccc(CC(=O)Nc2cccc(-c3cn4ccccc4n3)c2)cc1 20.4%
Cc1cccc2nc(-c3cccc(NC(=O)c4ccc(Cl)cc4)c3)cn12 6.87%
Cc1cc(Cl)cc(C)c1OCCCCCn1ccnc1 16.9%
Cc1cc(Cl)cc(C)c1OCCCCn1ccnc1 0.28%
Cc1cc(C(=O)Nc2ccccc2C)c2ccccc2n1 -1.47%
CCn1c(SCc2ccc(F)cc2)nnc1-c1nn(-c2ccccc2)ccc1=O 5.54%
CCn1c(SC)nnc1-c1nn(-c2ccccc2)ccc1=O 3.93%
CCOc1ccc(Nc2ccc(S(=O)(=O)N3CCN(C)CC3)cc2[N+](=O)[O-])cc1OCC 2.73%
C/C(N)=C(/C#N)C(=O)CSc1nc2ccccc2c(=O)n1-c1ccc(C)cc1 1.33%
C/C(N)=C(/C#N)C(=O)CSc1nc2ccccc2c(=O)n1-c1ccc(C)c(Cl)c1 3.58%
COC(=O)c1cc2c(C)c(C)c3ccccn3c-2c1C(=O)OC 2.03%
COC(=O)c1cc2n3ccccc3c(C)c(-c3ccccc3)c-2c1C(=O)OC 25.1%
COc1ccc(NC(=O)C2C3C=CC4(O3)C2C(=O)N(CCN2CCCCC2C)C4C(=O)NC2CCCCC2)cc1 (stereo not drawn) -0.76%
Cc1cc(C)c(C)c(C(=O)CSc2nnc(-c3ccc4[nH]c(C)c(C)c4c3)o2)c1C 55.5%
Cc1[nH]c2ccc(-c3nnc(SCC(=O)c4ccc(F)cc4)o3)cc2c1C -1.57%
COc1cc(C)c(C(C)C)cc1S(=O)(=O)n1cnc(C)c1 11.6%
Cc1cc(C)c2c(-n3cccc3)c(C(=O)NNS(=O)(=O)c3ccccc3)sc2n1 15.3%
Cc1cc(C)c2c(-n3cccc3)c(C(=O)NNS(=O)(=O)c3ccc(Br)cc3)sc2n1 53.3%
COc1ccc(N(CC(=O)NCc2ccc(Cl)cc2)S(=O)(=O)c2c(C)n[nH]c2C)cc1 2.71%
O=C(O)c1cc(NS(=O)(=O)c2cccs2)cc(NS(=O)(=O)c2cccs2)c1 0.42%
Cc1cc(C)n2nc(-c3ccccc3)cc2n1 -2.3%
COc1ccc(-c2cc3nc(C)cc(C)n3n2)cc1 2.75%
COc1ccc(CNc2ncnc3sccc23)cc1OC 0.7%
COc1ccc(NCC(=O)Nc2cc(S(=O)(=O)N3CCOCC3)ccc2N2CCOCC2)c(OC)c1 1.68%
COc1ccccc1CC(=O)Nc1cc(S(=O)(=O)N2CCOCC2)ccc1N1CCOCC1 0.24%
CC1CCCC(C)N1C(=O)CSc1nccc(=O)[nH]1 (stereo not drawn) 0.35%
Cc1ccc2nc(Cc3ccc(N)cc3)[nH]c2c1 -0.3%
COC(=O)c1ccc(C(=O)OCc2nc3cc4ccccc4cc3[nH]2)cc1 2.73%
Nc1ccc(C(=O)OCc2nc3ccccc3[nH]2)cc1 1.24%
Nc1ccc2nc(Cc3ccccc3)[nH]c2c1 -1.63%
Cc1cccc(N2CCN(C(=O)C3CCC(=O)N(C4CC4)C3)CC2)c1C (stereo not drawn) -0.26%
O=C(Cc1ccc(-n2c(=O)c3ccccc3n(CC(=O)Nc3ccc(F)cc3F)c2=O)cc1)NCc1ccco1 -0.99%
CCN(CC(=O)Nc1ccc(OC)cc1)C(=O)c1ccccc1Sc1ccccc1C#N -1.42%
COc1ccccc1CNC(=O)C1CCN(S(=O)(=O)c2cccc3cccnc23)CC1 3.16%
COc1ccccc1CNC(=O)C1CCCN(S(=O)(=O)c2cccc3cccnc23)C1 (stereo not drawn) 0.63%
Cc1cc(C)cc(NC(=O)C2CCCN2S(=O)(=O)c2cccc3cccnc23)c1 (stereo not drawn) 58.5%
COc1ccc(NC(=O)C2CCCN2S(=O)(=O)c2cccc3cccnc23)c(OC)c1 (stereo not drawn) 7.4%
Cc1ccccc1NC(=O)C1CCCN(S(=O)(=O)c2cccc3cccnc23)C1 (stereo not drawn) 0.2%
Cc1ccc(NC(=O)C2CCCN2S(=O)(=O)c2cccc3cccnc23)cc1F (stereo not drawn) 52.8%
COc1cccc(CN2CC(C(=O)NCCn3ccc(C)n3)CCC2=O)c1 (stereo not drawn) 0.1%
Cc1ccc2[nH]c(=O)c(N3CCOCC3)c(-c3ccccc3)c2c1 0.29%
CSCCC1NC(=O)N(CC(=O)Nc2c(C(C)C)cccc2C(C)C)C1=O (stereo not drawn) -0.56%
C/C(CCc1ccccc1)=N\NC(=O)CC(=O)NCCc1ccccc1 1.3%
CCSc1nnc(SCC(=O)N2CCN(C(=O)c3ccco3)CC2)s1 1.6%
Cc1ccc(-c2noc(CCC(=O)NCCc3ccccc3Cl)n2)cc1 15.4%
COc1ccc(CNC(=O)c2cc3c(=O)[nH]c4ccccc4c3n2C)cc1 2.27%
Cn1c(C(=O)NCc2cccs2)cc2c(=O)n(C)c3ccccc3c21 0.91%
Cn1c(C(=O)NCC2CCCO2)cc2oc3ccccc3c21 (stereo not drawn) 3.52%
CCOc1ccc(CNC(=O)CCn2c(=O)oc3ccccc32)cc1 2.74%
Cc1ccc2c(c1)cc(C(=O)N[C@@H](Cc1ccccc1)C(=O)O)n2C 1.38%
Cc1ccc(CNC(=O)c2cc3c(=O)n(C)c4ccccc4c3n2C)cc1 0.79%
Cc1c(C(=O)NCc2cccs2)oc2ccccc12 6.49%
COCCNC(=O)c1cc2oc3ccccc3c2n1C 1.43%
NC(=O)c1ccc(OCC2CCCO2)cc1 (stereo not drawn) 0.89%
Cc1cccc(COCC(CC(C)C)N2CCN(C(=O)c3ccc(C(C)(C)C)cc3)CCC2=O)c1 (stereo not drawn) -2.89%
COCCn1c(-c2ccccc2)nc2oc3ccccc3c(=O)c2c1=O 1.49%
O=C(c1ccccc1Br)N1N=C(c2ccccc2)CC1c1ccccc1F (stereo not drawn) 13.7%
Cc1c(C)c2ccc(OCC(=O)NCc3ccccn3)cc2oc1=O 1.94%
Cc1cc(=O)oc(C)c1C(=O)NCCc1ccccc1 -0.07%
CCC(=O)Nc1sc2c(c1C(=O)OC)CCN(Cc1ccccc1)C2 -0.39%
Cc1ccc(C(CC(=O)O)C2CCOC(C)(C)C2)cc1 (stereo not drawn) 0.31%
c1ccc(Cn2nnc3c(N4CCCC4)ncnc32)cc1 -0.08%
c1ccc(Cn2nnc3c(N4CCOCC4)ncnc32)cc1 1.51%
Cc1nnc2sc(-c3cccc(F)c3)nn2c1=O 0.29%
CC(C)CN1CCN(Cc2cnc(-c3ccc(Cl)cc3)nc2)CC1CCO (stereo not drawn) 19.2%
O=C(Nc1nnc(C2=COCCO2)o1)c1ccc([N+](=O)[O-])cc1 0.76%
CCc1cccc(C)c1NC(=O)C1CC=CCC1C(=O)O (stereo not drawn) -1.43%
COc1ccc(/C=C/c2nc3sc4c(c3c(=O)o2)CCC4)cc1 2.5%
O=c1oc(/C=C/c2ccco2)nc2sc3c(c12)CCC3 2.04%
Cc1ccc(OCC(=O)N2c3ccccc3CC2C)c([N+](=O)[O-])n1 (stereo not drawn) -0.02%
O=C(NN=C1c2ccccc2-c2ccccc21)c1ccccn1 1.09%
CCN(CC)CCOc1ccc2c(c1)C(=NNC(=O)c1ccccn1)c1cc(OCCN(CC)CC)ccc1-2 -1.74%
COc1ccc(OC)c(/C(C)=N/Nc2ccc(C(=O)O)cc2)c1 0.2%
COc1ccc(/C(C)=N/Nc2ccc(C(=O)O)cc2)c(OC)c1 1.98%
COc1ccc2[nH]c(C)c(C(=O)CN3CCN(C/C=C/c4ccccc4)CC3)c2c1 4.44%
CC(C)C1Cc2c(sc3c2c(=O)n(-c2ccccc2)c2n[nH]c(=S)n32)CO1 (stereo not drawn) 2.95%
CC(/C=N/NC(=O)c1cc(-c2ccc(C)o2)[nH]n1)=C\c1ccccc1 0.3%

From PubChem BioAssay AID2391 (Southern Research Specialized Biocontainment Screening …, 2010)
